Screening results: PubChem, National Center for Advancing Translational Sciences (NCATS)
Compounds with a hit are over-represented: about 7.3% of the library has one in this group of screens.
RORgamma inh: qHTS for inhibitors of ROR gamma transcriptional activity; 5.4% of 310,000 active; Potency, µM (series often up to 53.6 µM), actives largely listed as inhibitors; Nuclear receptor ROR-gamma (Mus musculus), P51450; Drosophila S2 Gal4-RORgamma UAS-luciferase reporter, 20 h; also: nearly all actives have a fitted effect of over 60% in size
Target sequence (P51450 whole entry, looked up, the tested form may be a part): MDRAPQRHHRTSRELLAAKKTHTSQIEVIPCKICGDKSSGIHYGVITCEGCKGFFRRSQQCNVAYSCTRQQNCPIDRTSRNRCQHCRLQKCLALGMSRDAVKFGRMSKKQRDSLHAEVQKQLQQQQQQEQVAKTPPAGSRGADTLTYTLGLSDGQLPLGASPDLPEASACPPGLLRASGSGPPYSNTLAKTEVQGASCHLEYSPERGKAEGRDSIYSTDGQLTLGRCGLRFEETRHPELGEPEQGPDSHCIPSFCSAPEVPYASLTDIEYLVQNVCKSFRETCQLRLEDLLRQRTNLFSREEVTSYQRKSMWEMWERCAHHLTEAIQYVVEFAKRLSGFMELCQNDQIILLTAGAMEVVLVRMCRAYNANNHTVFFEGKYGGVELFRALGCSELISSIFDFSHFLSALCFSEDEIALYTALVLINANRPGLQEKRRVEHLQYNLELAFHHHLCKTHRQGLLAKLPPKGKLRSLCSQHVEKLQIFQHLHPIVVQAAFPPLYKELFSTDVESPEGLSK
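Using a luciferase readout, inhibitors were identified by reduced reporter activity in Drosophila cells coexpressing a copper-inducible Gal4–ROR gamma fusion and UAS-driven Photinus luciferase, incubated 20 hr after 700 uM copper sulfate.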
Tau fibril FP: qHTS for Inhibitors of Tau Fibril Formation, Fluorescence Polarization | Microtubule-associated protein tau (Homo sapiens), P10636 | K18 P301L tau heparin fibrillization, Alexa594 FP, 6 h | Potency, µM (series often up to 57.7 µM), hits mostly inhibitors | 0.39% of 280,000 active | AID 1468, 2008; also: nearly all actives have a fitted effect of over 55% in size
Target sequence (P10636 561-689 P618L limits assumed): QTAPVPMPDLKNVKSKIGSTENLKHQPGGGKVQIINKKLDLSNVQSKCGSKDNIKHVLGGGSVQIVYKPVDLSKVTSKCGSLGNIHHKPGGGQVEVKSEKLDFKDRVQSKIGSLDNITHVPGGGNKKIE
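Read-out: fluorescence polarization of Alexa 594-labeled tau (0.24 uM), 555 nm excitation, 632 nm emission. Mixtures held 15 uM unlabeled K18 P301L, compound and 20 uM heparin, pH 7 acetate buffer, incubated 6 hr at 37 C.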
Tau fluor counter: Counterscreen qHTS for Inhibitors of Tau Fibril Formation, Fluorescence Polarization. tau K18 P301L Alexa594 fluorescence, heparin fibrillization. 0.93% of 280,000 active. Potency, µM (titrated, usually from 57.7 µM); also: nearly all actives have a fitted effect of over 55% in size
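Human tau K18 P301L (15 uM unlabeled, 0.24 uM Alexa 594-labeled) in 100 mM sodium acetate pH 7 with 20 uM heparin, 6 hr at 37 C. ThT 30 uM added, 1 hr ambient; Alexa 594 FP and total fluorescence read at 555/632 nm.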
Gal4-VP16 FLuc: VP16 counterscreen qHTS for inhibitors of ROR gamma transcriptional activity | Drosophila S2 Gal4-VP16 UAS-luciferase, luminescence, 20 h | Potency, µM (titrated, usually from 53.6 µM), usual class: inhibitors | 3.5% of 310,000 active;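 also: Gal4-VP16 expression switched on by copper sulfate through the metallothionein promoter; nearly all actives have a fitted effect of over 50% in size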
Tau fibril ThT: qHTS for Inhibitors of Tau Fibril Formation, Thioflavin T Binding; Microtubule-associated protein tau (Homo sapiens), P10636; 2.1% of 270,000 active; Potency, µM (titrated, usually from 57.4 µM), most hits filed as inhibitors; recombinant tau K18 P301L (four-repeat tau fragment), heparin-induced fibrillization, ThT fluorescence; also: nearly all actives have a fitted effect of over 55% in size
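K18 P301L tau (15 uM + 0.24 uM Alexa 594-tagged), heparin 20 uM, NaOAc pH 7, 6 h 37 C; ThT 30 uM, 1 h RT, ex 450/em 510 nm.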
A number is an active result; – = inactive; ? = inconclusive; · = no result given; [ ] = another dose, or the depositor's remark. Calls follow the shape of the dose curve; as a rule, active = well fitted curve in the direction sought with a large enough effect; inconclusive = small, poorly fitted or top-dose-only effect, or another doubt; inactive = no such curve, though single readings can be large; an effect the other way counts as inactive or inconclusive.

SMILES	RORgamma inh	Tau fibril FP	Tau fluor counter	Gal4-VP16 FLuc	Tau fibril ThT
CN=CC1=C(O)c2ccccc2C1=O	–	–	–	–	–
COc1cccc(-c2cc(C(=O)NCc3ccco3)c3ccccc3n2)c1	–	·	·	–	·
Nc1c[n+](N2CCOCC2)no1	–	?	–	–	7.1µM
N/C(=N\OC(=O)c1cccc2ccccc12)c1cccc([N+](=O)[O-])c1	–	–	–	?	–
Cc1ccc2nc(-c3ccccc3)c(CN3CCOCC3)n2c1	–	–	–	?	–
CCC(=O)Nc1ccccc1-c1nc2ccccc2n(CC(=O)c2ccc(C)c(C)c2)c1=O	·	–	–	·	–
CCNc1ncc2nc(-c3ccc(Cl)cc3)c(=O)n(Cc3cccc(OC)c3)c2n1	–	·	·	–	·
CCOc1ccc(-n2nc3ccc(NC(=O)c4ccc(C)cc4C)cc3n2)cc1	·	?	–	·	–
C=CCNC1=C(Cl)C(=O)N(Cc2ccccc2)C1=O	–	·	·	–	·
COc1cccc(Nc2nc(N)c([N+](=O)[O-])c(NCc3ccccc3)n2)c1	?	?	16µM[quencher]	–	?
N/C(=N\N=C\c1ccc(Cl)cc1)N/N=C/c1ccc(Cl)cc1	14µM	·	·	–	·
Cc1cccc(C(=O)NNC(=O)/C=C/C(=O)O)c1	14µM	?	–	–	?
CC1=CN2C(=N)/C(=C/c3ccc(Sc4ccc(C)cc4)o3)C(=O)N=C2S1	2.2µM	–	?	4µM	7.9µM
Cc1ccc(/C(N)=N/OC(=O)c2ccc(C)cc2Cl)cc1	4.47µM	–	–	10µM	–
COc1cccc(/C=N/n2c(CO)nc3ccccc32)c1OC	–	–	–	–	?
O=C(NC(=S)NC1CCCCCCCCCCC1)c1cccnc1	–	–	–	–	–
Cc1ccc(NC(=O)c2ccc(Cl)c(N3C(=O)C=CC3=O)c2)cc1	7.94µM	–	–	3.16µM	–
O=C(NC(=S)NCc1cccnc1)c1cc(Br)ccc1Cl	22µM	·	·	?	·
Cc1ccc(C)n1-c1ccccc1N	14µM	–	–	13µM	–
CC1=C(Nc2ccc(C(=O)O)cc2)C(=O)c2ccccc2C1=O	–	·	·	?	·
CCOC(=O)N1CCC(NC(=O)c2ccc3c(c2)N(Cc2cc(C)ccc2C)C(=O)c2ccccc2S3=O)CC1 (configuration not stated)	·	–	–	·	–
Cc1csc(NC(=O)c2ccccc2C(=O)O)n1	–	–	–	–	–
CCc1nnc(NC(=O)CSc2nccn2-c2ccc(OC)cc2)s1	·	–	–	·	–
Cc1cc(C(=O)Nc2ccccc2C(F)(F)F)no1	–	–	–	–	–
O=C(N/N=C/c1ccc(-c2ccccc2[N+](=O)[O-])o1)c1cccnc1	–	?	–	?	7.1µM
SMILES	RORgamma inh	Tau fibril FP	Tau fluor counter	Gal4-VP16 FLuc	Tau fibril ThT
CCCCCCCCCCCCCCCCCCCCCCO	–	–	–	–	–
Fc1ccc(Br)cc1C1C=C(c2ccc(Br)cc2)Nc2ncnn21 (configuration not stated)	6.31µM	–	–	?	–
COc1ccc(N2C(=O)/C(=C\c3ccco3)N=C2SCC(=O)N(C(C)C)C(C)C)cc1Cl	?	–	–	10µM	?
Oc1ccc(/C=N/NC(=S)Nc2cccnc2)cc1O	8.9µM	–	–	?	?
COc1ccc(NC(=O)Cn2cnc3c(nc4n3CCCCC4)c2=O)c(OC)c1	·	–	–	·	–
N/C(=N\OC(=O)c1ccc2c(c1)OCO2)c1cccc([N+](=O)[O-])c1	–	–	–	–	?
CCOC(=O)c1ccc(N2C(=O)C(C)=C(C)C2=O)cc1	–	–	–	–	–
N#C/C(=C\c1ccc(Cl)cc1Cl)c1nc(-c2cccc(Cl)c2)cs1	·	–	–	·	–
CCC1CSC(Nc2ccc(C(=O)/C=C/c3ccc(Oc4ccccc4)cc3)cc2)=N1 (configuration not stated)	16µM	?	–	?	?
Cc1cc(C)cc(NC(=S)NC(=O)C2CC2)c1	7.1µM	·	·	6.3µM	·
COc1ccc(N=C(C)C2=C(O)c3ccccc3C2=O)cc1	–	–	–	?	?
CN(C)S(=O)(=O)c1cccc(NC(=S)NC(=O)C2CCCCC2)c1	?	–	–	?	–
Cc1ccc(C(=O)O/N=C\c2ccc(N3CCCCC3)c([N+](=O)[O-])c2)cc1	?	–	–	–	4.5µM
O=C(NC1CCCCC1)C(c1cccnc1)N(C(=O)CCl)c1ccc(F)cc1 (configuration not stated)	11.2µM	–	–	?	–
COc1ccc(-c2csc(NC(=S)NC(=O)/C=C/c3ccc(C(C)C)cc3)n2)cc1OC	3.98µM	·	·	7.94µM	·
O=C(Nc1ccccc1F)Nc1cc(S(=O)(=O)N2CCOCC2)ccc1N1CCCC1	–	–	–	–	–
O=C(NNC(=S)NC1CCCCC1)c1ccccc1O	14µM	–	–	–	–
CN(Cc1nc(-c2ccncc2)no1)S(=O)(=O)c1ccccc1	2.51µM	–	–	–	–
Cc1cc(/C=C2/SC(=S)N(c3ccc([N+](=O)[O-])cc3)C2=O)c(C)n1-c1cccnc1	3.16µM	–	–	0.891µM	?
CCOC(=O)c1c(C2COc3ccccc3O2)csc1N (configuration not stated)	–	–	25µM[quencher]	–	?
CCOC(=O)c1ccc(NC(=O)c2nc[nH]c2C(=O)N(CC)CC)cc1	11.2µM	–	–	?	–
COC(=O)c1cc(-c2ccc(Br)cc2)on1	–	–	–	–	?
Cc1nc(C(=O)NNC(=O)c2ccc(Cl)cc2)c(C(F)(F)F)o1	11µM	–	–	?	–
COc1ccc(C(=O)N2CCC3(CCN(C(=O)Nc4cccc(C#N)c4)CC3)CC2)cc1	–	·	·	–	·
Cc1ccc(-c2cnc(NC(=O)CCC(=O)N3CCCCC3)n2C)cc1	3.5µM	–	–	7.9µM	–
SMILES	RORgamma inh	Tau fibril FP	Tau fluor counter	Gal4-VP16 FLuc	Tau fibril ThT
CCOC(=O)Nc1nc(-c2ccccc2)c(C(=O)c2ccccc2)s1	12.6µM	–	–	–	–
CCCCOC(=O)CSc1nnc(-c2ccc(C)cc2)o1	·	–	–	·	–
CC(=O)N1c2ccc(S(=O)(=O)NCC3CCC(C(=O)Nc4cc(C)ccn4)CC3)cc2CC1C (configuration not stated)	?	·	·	7.1µM	·
Cc1scc(C(=O)NNC(=S)NCC2CCCO2)c1C (configuration not stated)	4.5µM	–	–	–	–
CC(=O)c1cccc(NC(=S)NC(=O)c2cncc(Br)c2)c1	10µM	·	·	18µM	·
Cc1conc1NC(c1cccs1)c1ccc2cccnc2c1O (configuration not stated)	2.5µM	–	–	5.6µM	?
CC1CCC2C(=O)N(c3ccc(C(=O)Oc4cccc5cccnc45)cc3)C(=O)C2C1 (configuration not stated)	6.3µM	?	–	3.2µM	?
